# In the supplement of paper PMC11417369:
# Over roughly 25,000 sequences, “ln(normalized median fluorescence intensity)” has its median near 7.1; the highest 2% begin near 10. Only a selection was taken, and the highest values are over-represented in it overall.
# Test system: PfSIP2 AP2 domain 1 (GST-tagged)
# Test: gcPBM binding intensity (ln(normalized median fluorescence intensity)); higher = stronger DNA binding
# Summary of the method: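 Plasmodium falciparum DNA-binding domains carrying a GST tag were expressed in E. coli and applied for 1 h, at about 25 μg on average, to an Agilent 4 × 180k array. The array held primer-extended double-stranded 36-bp intergenic genomic probes together with negative controls, and binding took place in 1× PBS with 1% milk, 0.2 mg/ml BSA, 0.5% salmon testes DNA and 0.03% Triton X-100. An Alexa488 anti-GST antibody detected bound protein, and the array was scanned at 488 nm. Binding intensity is taken as the highest Masliner-normalised natural-log median intensity across replicate spots of either probe orientation.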
row,Sequence,gcPBM binding intensity (ln)
1,AAATATATGTTATATGTGCACTTTTTTTTTTTTTTT [GTGCAC_site9667],10.4
2,ATTATTTTTTTTGAAGTGCAATATTATTTTTAATCA,8.2
3,TATATTTATATATTAGTGCACTTTTTGTTAATTTTT,10.7
4,TACATATTTTGTATATATTATTTATTTTATTAGTTT [XGTACX_negctrl_site85],6.74
5,ATATATATATATAGTGCACACATATAAAATATATAT [CACACA_site8884],10.1
6,AAGGATTATTTTAATCGTACATGTGTAAATAATATA [XGTACX_site6177],6.98
7,TAAATATGCTCACAGATGCACTAACACATTTTTATA [GTGCAC_site9997],8.14
8,TGTGTATAAGTCACTTGTACTAGTAGTAAAAAAAAA [XGTACX_site4341],6.85
9,CAAATATGTCTTATTCGTACACATATATATATATAT [XGTACX_site8817],9.64
10,TTTGTTCTTTTTGAAGTGCACTGAAATATAACAAAA,10.7
11,CATATATATTTGTTCACACACACACTAGAAAAAAAA [CACACA_site5380],7.29
12,TTATATTTATATTTATGTACATATTTTGTGTGAAAA [XGTACX_site2367],7.27
13,TATATATATATATATGTGCACATATTTATATGTTTT,9.47
14,TTTTTGTTCTATATGGTGCATGTTTATATTCGTATT,10.3
15,AAAAGTCTCTTTTTAGTGCACATTTTATTTAAATAT,10.2
16,AAATTATATTATTGAACACACGTTTGGTAATGTTTT [CACACA_site5469],6.78
17,ATACTAACATTTTTTTGTACATATAACTATAAAATA [XGTACX_site1033],7.32
18,TTTTTTTTTTTTTTTTTTTTTTTTTTATGATATATA [GTGCAC_negctrl_site365],6.82
19,CGCACCCACAGACACACACACACATATATATATATA [CACACA_site2202],9.47
20,TATGTAAAAAGAGAAAAAAAAAAGAACGATAATTTC [CACACA_negctrl_site946],6.58
21,AATATAATATTATATAGTACATATTTCTTTTATTTT [XGTACX_site22],6.82
22,AAAAATAAAATGATGGTGCACATAAAGTATGGTTAC,11.3
23,AAAATATAAATTCATGTGCACATATATATTTTGTTA [GTGCAC_site9782],8.24
24,TTAATAATTAATTATAGTACACATTTATATTAATAA [XGTACX_site190],7.03

row,Sequence,gcPBM binding intensity (ln)
1,TTTTTTTTTGGGTGTACACATGAATATATATTTTTT [CACACA_site5254],7.83
2,AAAATGAACAGACACACACACATATTTATATTTATA [CACACA_site7182],6.96
3,TATCATATATGAAGGTGTACGATTTATTATATAAAT [XGTACX_site7010],7.04
4,TATATATTTTTATGTGTGCACTGTTTCATAAAAGAA,10.9
5,CCTTTTTCTAATGGATGTACTTATTATATACATTAT [XGTACX_site281],7.14
6,AATCATAAACATTATGCACACAAAAATAAAAAAAAA [CACACA_site8289],7.36
7,AGTAGGCATATTGGTTGTACAAAAAAATTATGCACC [XGTACX_site8925],10.3
8,TATGTGTATTTATTTGCATGTTGGTTGTATTTTTTC [TGCATGCA_site479],6.93
9,GATAAATAATAATAAGGTACACATAAAATATTCCTT [XGTACX_site2963],6.86
10,GGTATTTATGGACGCGTGCACACACATATGAACAAA,9.35
11,GAAAAATTTTTATATGTGCACATGTTATATATAATT [GTGCAC_site9742],8.64
12,TACATCATCTATAAGGTGCATTTTAGTTCTATTAAA,10.8
13,TTCATTTTATTTTAAGTGCATATTTTTATTTTTTTG,8.27
14,AATAATAAAAAAAGTGCACACACATAATATATATAT [CACACA_site9100],10.6
15,ATGTAGAAGTAATGCACACATATGTATTTATATATA [CACACA_site5391],7.26
16,AAAAATAAAAGGTGTGCACACAAAAATATATATATA [CACACA_site8507],8.89
17,TTTATTTTTTACCAAGTGCAATATATTATAATAATA,7.77
18,AAATAATAAAGTATAACACACATATTTATTTATATA [CACACA_site7822],6.73
19,AGCATTTTAAGTTATACACACATTTTGAATCTATAT [CACACA_site7599],6.89
20,GCATGTATAATGGTAGTGCATATAATAATATAATAA [GTGCAC_site9548],9.06
21,TCTTTTCTCGGAAGGGTGCAAGGAATTAATGAAATA [GTGCAC_site9706],11.1
22,ACATTTAAAATTTATGCATGTGGTGTTTTGTATATA [TGCATGCA_site534],7.26
23,AAAAAAAAAAAAAAAGTGCATATATAAATATTGTAT [GTGCAC_site9459],9.58
